This is part of a sample that, as a whole, favours compounds with a hit. Of some 83,000 tested, about 20% had one in any assay.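 Treatment: one concentration, 48 hours, 96-well format. Scoring: percent growth, with anything below 10 considered active.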 Active and inactive are the calls of the source.
Tests used:
Experiment in all cases: NCI-60 one-dose screen, 48 h (100 = growth as untreated, 0 = no growth, -100 = all killed)
Conditions in all cases: 10 µM unless noted
[1] = test system: NCI-H23 lung
[2] = test system: NCI-H226 lung
[3] = test system: NCI-H322M lung
[4] = test system: HOP-62 NSCLC
[5] = test system: NCI-H460 lung
[6] = test system: NCI-H522 lung
[7] = test system: A549/ATCC NSCLC
[8] = test system: 786-0 renal
[9] = test system: COLO 205 colon
[10] = test system: DU-145 prostate
[11] = test system: MALME-3M melanoma
[12] = test system: MDA-MB-231 breast
[13] = test system: RXF 393 renal
[14] = test system: SF-268 CNS
[15] = test system: SF-295 CNS
[16] = test system: SF-539 CNS
[17] = test system: UACC-257 melanoma
[18] = test system: M14 melanoma
[19] = test system: K-562 leukemia

Measured: growth

CCNC(=O)c1ccc2c(c1)nc(-c1ccc(Cl)cc1)n2-c1cc(C(C)(C)C)[nH]n1
inactive: [1] 60% | [2] 46.9% | [3] 70.9% | [4] 47.3% | [5] 36.7% | [6] 32.3% | [7] 48.6% | [8] 27.7% | [9] 51.8% | [10] 71.4% | [11] 34.9% | [12] 64.3% | [13] 36.2% | [14] 51.6% | [15] 16.4% | [16] 32.6% | [17] 79.1% | [18] 18.1%

C[N+](C)(C)CC(=O)N/N=C\c1ccco1
inactive: [1] 99.6% | [2] 103% | [3] 105% | [4] 86.5% | [5] 108% | [6] 85.7% | [7] 98.1% | [8] 102% | [10] 104% | [19] 53.3% | [11] 100% | [12] 118% | [13] 118% | [14] 105% | [15] 106% | [16] 95.3% | [17] 106% | [18] 111%

C=C(C)[C@@H]1CC[C@]2(C(=O)NS(=O)(=O)c3ccccc3)CC[C@]3(C)[C@H](CC[C@@H]4[C@@]5(C)CC[C@H](OC(=O)NS(=O)(=O)c6ccccc6)C(C)(C)[C@@H]5CC[C@]43C)[C@@H]12
inactive: [2] 30.9% | [3] 34.1% | [6] 16.7% | [7] 18.3% | [10] 43.3% | [11] 11.3% | [12] 39.7% | [14] 41.4% | [17] 27.8% | [18] 12.8%
active: [1] -9.55% | [4] -13.4% | [5] -53.8% | [8] -43.5% | [13] -25.9% | [15] 1.73% | [16] -34.3%

Clc1ccc(C2=NN[C@H](c3cn(-c4ccccc4)nc3-c3ccccc3)C2)cc1
inactive: [1] 52% | [2] 55% | [3] 72.5% | [4] 16.1% | [5] 45.5% | [6] 76.3% | [7] 46.5% | [8] 83.7% | [10] 55.3% | [19] 61.6% | [11] 64.3% | [12] 64.4% | [13] 42.6% | [14] 74.6% | [16] 67% | [17] 66.3% | [18] 71.1%
active: [15] -20.8%

CC(C)C/C=C/C=C/C(=O)N[C@@H](CC(N)=O)C(=O)N[C@@H]1C(=O)N[C@H](c2ccc(O)cc2)C(=O)N[C@H](CCCN)C(=O)N[C@H]([C@@H](C)O)C(=O)N[C@H](c2ccc(O)cc2)C(=O)N[C@H](c2ccc(O)cc2)C(=O)N[C@H]([C@H](C)O)C(=O)N[C@H](Cc2ccccc2)C(=O)N[C@H](CCCN)C(=O)N[C@H](c2ccc(O[C@H]3O[C@@H](CO)[C@@H](O)[C@@H](O)[C@H]3O[C@@H]3O[C@H](CO)[C@H](O)[C@H](O)[C@@H]3O)cc2)C(=O)N[C@H]([C@H](C)O)C(=O)N[C@H](c2ccc(O)cc2)C(=O)NCC(=O)N[C@H](CC(C)C)C(=O)N[C@H](C)C(=O)N[C@H](c2ccc(O)c(Cl)c2)C(=O)O[C@@H]1C(N)=O
active: [8] -48.7% | [12] -4.62% | [16] 4.24% | [17] 6.54%
inactive: [1] 39.5% | [2] 68.6% | [3] 57.5% | [4] 53.4% | [5] 15.6% | [6] 78.1% | [7] 91.8% | [10] 90.6% | [19] 30.8% | [11] 23.4% | [13] 44.9% | [14] 59.9% | [15] 20.1% | [18] 44.4%

Reference: PubChem BioAssay (NCI)
